Results reported in PubChem BioAssay (NCATS).
Results filed as inconclusive are left out. Active and inactive are the calls of the source. Calls come from the whole dose curve; as a rule, active = well fitted inhibition curve with a large enough effect; inconclusive = small, poorly fitted or top-dose-only effect; inactive = flat fitted curve, though single readings scatter.

Key:
Assay in all cases: qHTS profiling for inhibitors of Plasmodium falciparum proliferation (AID 504749); note: nearly all actives have a fitted effect of over 60% in size
Conditions in all cases: P. falciparum in erythrocytes, SYBR Green DNA, 72 h; series mostly up to 28.7 µM
7G8 = test system: 7G8
Outline: (§1)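 In a 72 h erythrocytic culture (37 C, humidified, 5% CO2) at 2.5% hematocrit and 0.3% starting parasitemia, compounds were tested; SYBR Green I in detergent lysis buffer stained parasite DNA overnight.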

AS120 = test system: AS120
Outline: as §1

ATS95 = test system: ATS95
Outline: as §1

C2A = test system: C2A
Outline: as §1

CP191 = test system: CP191
Outline: as §1

CP203 = test system: CP203
Outline: as §1

CP211 = test system: CP211
Outline: as §1

CP215 = test system: CP215
Outline: as §1

CP217 = test system: CP217
Outline: as §1

CP237 = test system: CP237
Outline: as §1

CP252 = test system: CP252
Outline: as §1

CP256 = test system: CP256
Outline: as §1

CP268 = test system: CP268
Outline: as §1

CP269 = test system: CP269
Outline: as §1

CP305 = test system: CP305
Outline: as §1

P93_24 = test system: P93_24
Outline: as §1

PC26 = test system: PC26
Outline: as §1

PC49 = test system: PC49
Outline: as §1

TAB109 = test system: TAB109
Outline: as §1

W2 = test system: W2
Outline: as §1

Measured: Potency
Potency is the fitted concentration of half-maximal effect.

C[C@@]12C(=O)OC(=O)[C@]1(C)[C@H]1CC[C@@H]2O1
active: 7G8 2820 nM | AS120 3550 nM | ATS95 3980 nM | C2A 3980 nM | CP191 1580 nM | CP203 2560 nM | CP211 5100 nM | CP215 2280 nM | CP217 2510 nM | CP237 1260 nM | CP252 3980 nM | CP256 3980 nM | CP268 2870 nM | CP269 2560 nM | CP305 2870 nM | P93_24 3980 nM | PC26 2870 nM | PC49 2240 nM | TAB109 2820 nM | W2 2280 nM

CC(/C=C1\SC(=S)N(CC(=O)O)C1=O)=C\c1ccccc1
not listed: CP268
inactive: all other assays above

C=C1CCC2[C@](C)(CO)C(O)CC[C@]2(C)C1C/C=C1/C(=O)OCC1O (stereo not given in full)
inactive: CP268
